According to publication PMC5540273 (PLoS ONE, 2017):

Key:
Settings in all cases: concentration: 1 μM, replicates: in singlicate; n = 1
[1] = test system: PKMYT1
[2] = test system: PKN1
[3] = test system: PKN2
[4] = test system: PLK1
[5] = test system: PLK2
[6] = test system: PLK3
[7] = test system: PLK4
[8] = test system: PRKCD
[9] = test system: PRKCE
[10] = test system: PRKCH
[11] = test system: PRKCI
[12] = test system: PRKCQ
[13] = test system: PRKD1
[14] = test system: PRKD2
[15] = test system: PRKD3
[16] = test system: PRKG1
[17] = test system: PRKG2
[18] = test system: T1, PRKR
T1 construct: gene EIF2AK2

[19] = test system: PRKX
[20] = test system: PRP4
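Also: KINOMEscan kinase panel screen.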

| Structure (SMILES) | %Inh [1] [%] | %Inh [2] [%] | %Inh [3] [%] | %Inh [4] [%] | %Inh [5] [%] | %Inh [6] [%] | %Inh [7] [%] | %Inh [8] [%] | %Inh [9] [%] | %Inh [10] [%] | %Inh [11] [%] | %Inh [12] [%] | %Inh [13] [%] | %Inh [14] [%] | %Inh [15] [%] | %Inh [16] [%] | %Inh [17] [%] | %Inh [18] [%] | %Inh [19] [%] | %Inh [20] [%] |
| --- | --- | --- | --- | --- | --- | --- | --- | --- | --- | --- | --- | --- | --- | --- | --- | --- | --- | --- | --- | --- |
| [2H]C([2H])(c1cccc(C(F)(F)F)c1C)n1ccn2c(=O)nc(N3CCOCC3)cc12 [GSK2336394] | 0 | 39 | 0 | 0 | 0 | 0 | 0 | 6 | 2 | 0 | 22 | 9 | 17 | 4 | 27 | 0 | 0 | 0 | 14 | 18 |
| Cc1c2ccc(N(C)c3ccnc(Nc4cccc(S(N)(=O)=O)c4)n3)cc2nn1Cc1ccccc1.Cl.Cl [GW787226] | 0 | 0 | 0 | 0 | 0 | 15 | 50 | 0 | 0 | 0 | 0 | 0 | 0 | 0 | 0 | 0 | 0 | 0 | 0 | 0 |
| CC(C)(C)n1cnc2c(N)ncnc21 [SKF-97359] | 0 | 0 | 0 | 0 | 0 | 0 | 0 | 1 | 0 | 0 | 0 | 0 | 0 | 13 | 0 | 12 | 0 | 0 | 0 | 17 |
| Fc1ccc(-c2nn3c(OCC(F)(F)F)cccc3c2-c2ccncc2)cc1 [GW514784] | 0 | 0 | 0 | 0 | 0 | 0 | 0 | 0 | 14 | 13 | 25 | 12 | 27 | 7 | 0 | 14 | 7 | 0 | 3 | 34 |
| O=C1NC(=O)C(N2CCc3ccccc32)=C1c1cccc(Cl)c1 [SB-408010] | 20 | 0 | 3 | 27 | 0 | 4 | 25 | 0 | 19 | 13 | 1 | 29 | 4 | 6 | 3 | 0 | 0 | 0 | 0 | 8 |
| Cl.Nc1ncnc2occ(-c3ccc(NC(=O)Nc4cc(C(F)(F)F)ccc4F)cc3)c12 [SB-707548] | 0 | 0 | 0 | 5 | 98.8 | 98 | 35 | 27 | 10 | 1 | 25 | 15 | 0 | 20 | 29 | 11 | 7 | 28 | 9 | 8 |
| O=c1cc(N2CCOCC2)nc2n(Cc3cccc(F)c3)ccn12 [GSK2297430] | 0 | 20 | 0 | 1 | 0 | 0 | 0 | 2 | 3 | 31 | 0 | 11 | 6 | 0 | 0 | 10 | 0 | 0 | 2 | 0 |
| CC(=O)Nc1ccc(COc2ccc(Nc3ccnc4cc(-c5ccccn5)ccc34)cc2)cc1.Cl [GW440148] | 0 | 32 | 0 | 0 | 0 | 0 | 0 | 0 | 0 | 0 | 15 | 0 | 18 | 14 | 0 | 0 | 8 | 27 | 12 | 27 |
| NCC(NC(=O)c1cc(-c2cn[nH]c2)c(-c2ccnc3[nH]ccc23)s1)c1ccccc1.O=C(O)C(F)(F)F.O=C(O)C(F)(F)F (centres unmarked) [GSK1325775] | 0 | 52 | 66 | 14 | 5 | 14 | 29 | 99.8 | 98.7 | 95.1 | 25 | 90.3 | 0 | 45 | 55 | 84 | 93.6 | 27 | 97.8 | 72 |
| CC(C)Oc1ccc2c(-c3ccnc(Nc4ccc(N5CCN(C)CC5)cc4)n3)cnn2n1 [GW696155] | 0 | 31 | 4 | 25 | 62 | 95.9 | 96.8 | 0 | 28 | 0 | 26 | 0 | 86 | 97.6 | 100 | 0 | 4 | 92.2 | 0 | 95 |
| Fc1ccc(-c2ncn(CCCN3CCOCC3)c2-c2ccccn2)cc1 [SB-211742] | 0 | 0 | 9 | 12 | 0 | 0 | 0 | 28 | 0 | 0 | 100 | 0 | 0 | 31 | 0 | 0 | 1 | 12 | 0 | 44 |
| C[C@@H](Oc1cc(-n2cnc3ccc(NC(=O)NC(C)(C)C)cc32)sc1C(N)=O)c1ccccc1Cl [GSK346294] | 5 | 0 | 0 | 99.9 | 96 | 87 | 0 | 5 | 19 | 21 | 0 | 15 | 2 | 14 | 24 | 3 | 15 | 0 | 21 | 43 |
| O=C(NOCC1CC1)c1ccc(F)c(F)c1Nc1ccc(I)cc1Cl | 0 | 0 | 0 | 0 | 8 | 0 | 0 | 3 | 28 | 0 | 0 | 0 | 8 | 0 | 0 | 0 | 0 | 0 | 0 | 0 |
| COc1ccc(Nc2ncc(C#N)c(Nc3ccccc3C(N)=O)n2)cc1N1CCN(C)CC1.Cl [GSK1558669] | 41 | 83 | 78 | 100 | 100 | 100 | 99.8 | 94 | 94.4 | 86 | 96.6 | 96.5 | 93.1 | 89 | 99 | 76 | 54 | 87 | 52 | 79 |
| O=c1cc(N2CCOCC2)nc2n(Cc3cccc(C(F)(F)F)c3)ccn12 [GSK2297543] | 0 | 29 | 5 | 3 | 0 | 0 | 0 | 8 | 0 | 9 | 4 | 8 | 0 | 1 | 0 | 27 | 0 | 8 | 0 | 22 |
| Cn1cc(-c2ccc3c(c2)CCN3C(=O)Cc2ccccc2Cl)c2c(N)ncnc21 [GSK2608885] | 18 | 42 | 31 | 15 | 51 | 86 | 55 | 51 | 7 | 54 | 10 | 83 | 0 | 47 | 54 | 0 | 0 | 0 | 19 | 8 |
| Cc1cccc(-c2nc(-c3ccc(S(C)(=O)=O)cc3)sc2-c2ccncc2)c1 | 20 | 17 | 0 | 0 | 8 | 6 | 10 | 24 | 7 | 10 | 0 | 9 | 0 | 0 | 0 | 0 | 0 | 2 | 1 | 6 |
| Cn1ccc2ncnc(Oc3ccc(NC(=O)Nc4ccncc4)c(Cl)c3)c21 | 2 | 0 | 0 | 0 | 8 | 0 | 0 | 6 | 0 | 16 | 0 | 0 | 14 | 0 | 0 | 3 | 0 | 0 | 0 | 14 |
| O=c1cc(N2CCOCC2)nc2n(Cc3cccc4ccccc34)ccn12 [GSK2333389] | 4 | 15 | 0 | 0 | 0 | 0 | 0 | 0 | 0 | 0 | 7 | 0 | 0 | 0 | 23 | 10 | 0 | 0 | 26 | 2 |
